Our source for the Potency, outcome and max response values is PubChem BioAssay (NCATS).

Test [1] concerns the target Glutathione peroxidase 1 (Homo sapiens) (UniProt P07203). The experiment in a line: Primary qHTS Assay for Inhibitors of Recombinant Selenoprotein Glutathione Peroxidase 1 (GPX1) (AID 1845191). Further: nearly all actives have a fitted effect of over 65% in size. The essentials: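 GR-coupled assay: compounds preincubated 30 min at room temperature with GPX1, then reaction started with CHP; final 10 nM GPX1, 1 mM GSH, 0.5 mM CHP, 0.5 mM NADPH, 100 nM GR, 0.01% BSA, pH 7.5 Tris buffer. NADPH fluorescence (340/450 nm) read at 0 and 15 min.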
On the technique in general: qHTS replaces the single test concentration by a dilution series.

Test [2] has as its target Phospholipid hydroperoxide glutathione peroxidase GPX4 (Homo sapiens) (UniProt P36969). The experiment in a line: Primary qHTS Assay for Inhibitors of Recombinant Selenoprotein Glutathione Peroxidase 4 (GPX4) (AID 1845192). Further: nearly all actives have a fitted effect of over 65% in size. In outline: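 GR-coupled assay: recombinant GPX4 preincubated 30 min with compound at room temperature; final 200 nM GPX4, 1 mM GSH, 0.5 mM cumene hydroperoxide, 0.5 mM NADPH, 100 nM GR, 0.01% BSA, pH 7.5 Tris. NADPH fluorescence (340/450 nm) read at 0 and 15 min.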

Test [3] addresses Cytochrome P450 3A4 (Homo sapiens) (UniProt P08684). The test can be described thus: qHTS for inhibitors of CYP3A4 against the NCATS DSHEA and TCM libraries (AID 1919971).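 Further: on the % scale 0 is the no-effect control and ±100 the full control effect; inhibition lowers luminescence from luciferin made by CYP3A4.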 The essentials: (§1)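 Light output from converted D-luciferin reports remaining CYP activity. Compounds preincubate with enzyme and substrate for 15 min; NADPH regeneration (1x final) runs the reaction for 30-45 min.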

Test [4] concerns the target Cytochrome P450 2D6 (Homo sapiens) (UniProt P10635). The experiment in a line: qHTS for inhibitors of CYP2D6 against the NCATS DSHEA and TCM libraries (AID 1919972). Further: on the % scale 0 is the no-effect control and ±100 the full control effect. The essentials: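 Steps: enzyme plus luciferin substrate dispensed; test substances pinned; 15 min RT; 1x NADPH regenerating solution added, 30–45 min RT protected from light; detection reagent, 30 min RT; luminescence measured. Minus-enzyme wells as background.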

The target in test [5] is Cytochrome P450 2C9 (Homo sapiens) (UniProt P11712). The experiment in a line: qHTS for inhibitors of CYP2C9 against the NCATS DSHEA and TCM libraries (AID 1919973).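 Further: luminogenic pro-luciferin CYP2C9 substrate turned into luciferin with NADPH regeneration; series mostly up to about 34 µM; on the % scale 0 is the no-effect control and ±100 the full control effect.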 The source says: (§2) Assay Development and Screening Technology Laboratory (ADST)
(§3) National Center for Advancing Translational Sciences (NCATS), Rockville, MD
(§4) National Institute of Health (NIH), Bethesda, Maryland
(§5) Dietary Supplements and Natural Products have minor oversight of their safety and efficacy. We assembled a collection of Dietary Supplements and Natural Products (DSNP) as well as Traditional Chinese Medicinal (TCM) Plant extracts, which were screened against an in vitro panel of assays, including a liver cytochrome p450 enzyme panel, CAR/PXR signaling pathways, and P-gp transporter assays, to assess their activity. This pipeline facilitated the interrogation of Natural Product-Drug Interaction (NaPDI) through prominent metabolizing pathways. In addition, we compared the activity profiles of the DSNP/TCM substances with those of an approved drug collection. Many of the approved drugs have well-annotated mechanisms of action (MOA) while the MOAs for most of the DSNP and TCM samples remain unknown. […] Overall, we highlight four significant bioactivity profiles (measured by p-values) as examples of this prediction. […] To profile potential P-gp activity, a differential cell viability was measured against two cell lines: a parental KB-3-1 human cervical adenocarcinoma cell line and the drug-resistant subline KB-8-5-11 that overexpresses P-gp. […]
9; Read; Luminescence; ViewLux plate reader. […]

Test [6] addresses Cytochrome P450 2C19 (Homo sapiens) (UniProt P33261). The test can be described thus: qHTS for inhibitors of CYP2C19 against the NCATS DSHEA and TCM libraries (AID 1919974).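 Further: luminescence from luciferin released by CYP2C19 oxidation of a pro-luciferin substrate; on the % scale 0 is the no-effect control and ±100 the full control effect.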 The essentials: as §1
Test [7] is described as follows: KB-3-1 P-gp reporter qHTS against the NCATS DSHEA and TCM libraries (AID 1919975). Further: 0% is about no effect.
Excerpt: as §2, §3, §4
as §5, with “collection.” for “collection. Many of the approved drugs have well-annotated mechanisms of action (MOA) while the MOAs for most of the DSNP and TCM samples remain unknown.”
8; Read; Luminescence; ViewLux plate reader. […]
8. Luminescence intensity was detected using a PerkinElmer ViewLux microplate reader. […]

In test [8] the target is Cytochrome P450 1A2 (Homo sapiens) (UniProt P05177). The test can be described thus: qHTS for inhibitors of CYPIA2 against the NCATS DSHEA and TCM libraries (AID 1919976).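 Further: light from luciferin formed by CYP1A2 from a pro-luciferin substrate; series mostly up to about 37 µM; on the % scale 0 is the no-effect control and ±100 the full control effect.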 The essentials: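 In this quantitative HTS, inhibition of recombinant human CYP1A2 was measured as loss of luciferin-derived luminescence. Turnover ran 30-45 min at RT after NADPH regeneration solution was added.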

A short description of test [9]: qHTS Counterscreen for compound interference against the NCATS DSHEA and TCM libraries (AID 1919978).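 Further: compounds preincubated with 1 µM D-luciferin or buffer before detection reagent; % of control where 0% means no effect.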 The following applies: firefly luciferase detection reagent interference, luminescence. In outline: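 Luminescence counterscreen for detection-kit interference: compounds at 19.5 nM–39.8 uM final, 15 min RT with 1 uM D-luciferin or buffer only; detection reagent added, 30 min RT, then read.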

Test [10] in a line: Dual reporter qHTS for agonist of Pregnane X Receptor (hPXR) against the NCATS DSHEA and TCM libraries: Fluorescence readout (AID 1920058). Further: 0% is about no effect. The essentials: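 Measures viability of the PXR reporter HepG2 line by protease-substrate fluorescence (405/540 nm), taken 1 h after CellTiter-Fluor addition. Substances are tested as concentration series over a ~24 h exposure, with rifampicin as agonist control.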

Unmarked numbers belong to inactive results. Records with an inconclusive call do not appear. The source made the active and inactive calls. The call rests on the fitted dose curve; in most records, active means well fitted curve in the direction sought with a large enough effect; inconclusive means small, poorly fitted or top-dose-only effect, or another doubt; inactive means no such curve, though single readings can be large; an effect the other way counts as inactive or inconclusive.

Sequence of Glutathione peroxidase 1 (Homo sapiens) (P07203 whole entry, looked up): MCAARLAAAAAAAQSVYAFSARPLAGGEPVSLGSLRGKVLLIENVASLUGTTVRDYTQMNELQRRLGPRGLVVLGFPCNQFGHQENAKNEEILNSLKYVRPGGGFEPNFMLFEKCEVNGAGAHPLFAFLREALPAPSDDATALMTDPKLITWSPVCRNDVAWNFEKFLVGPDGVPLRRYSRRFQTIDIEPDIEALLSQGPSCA
Sequence of Phospholipid hydroperoxide glutathione peroxidase GPX4 (Homo sapiens) (P36969 whole entry, looked up): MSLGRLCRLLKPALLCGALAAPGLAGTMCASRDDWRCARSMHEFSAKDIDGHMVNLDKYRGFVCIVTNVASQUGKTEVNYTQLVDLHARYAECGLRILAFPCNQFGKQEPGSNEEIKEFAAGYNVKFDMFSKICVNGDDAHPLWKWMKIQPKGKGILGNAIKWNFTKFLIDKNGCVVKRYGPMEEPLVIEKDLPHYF
Sequence of Cytochrome P450 2C9 (Homo sapiens) (P11712 whole entry, looked up): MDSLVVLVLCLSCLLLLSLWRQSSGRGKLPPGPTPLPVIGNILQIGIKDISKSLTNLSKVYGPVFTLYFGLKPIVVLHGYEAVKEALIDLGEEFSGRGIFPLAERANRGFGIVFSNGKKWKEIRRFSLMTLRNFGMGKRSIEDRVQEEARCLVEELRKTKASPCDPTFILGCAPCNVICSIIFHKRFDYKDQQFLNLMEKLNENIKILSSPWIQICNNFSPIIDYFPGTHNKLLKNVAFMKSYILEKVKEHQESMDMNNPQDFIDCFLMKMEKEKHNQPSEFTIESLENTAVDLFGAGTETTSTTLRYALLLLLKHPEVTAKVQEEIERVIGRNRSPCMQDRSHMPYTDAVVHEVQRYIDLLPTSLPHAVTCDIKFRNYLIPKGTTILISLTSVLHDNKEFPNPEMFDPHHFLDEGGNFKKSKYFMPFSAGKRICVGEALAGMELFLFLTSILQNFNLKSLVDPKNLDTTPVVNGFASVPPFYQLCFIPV
Sequence of Cytochrome P450 2D6 (Homo sapiens) (P10635 whole entry, looked up): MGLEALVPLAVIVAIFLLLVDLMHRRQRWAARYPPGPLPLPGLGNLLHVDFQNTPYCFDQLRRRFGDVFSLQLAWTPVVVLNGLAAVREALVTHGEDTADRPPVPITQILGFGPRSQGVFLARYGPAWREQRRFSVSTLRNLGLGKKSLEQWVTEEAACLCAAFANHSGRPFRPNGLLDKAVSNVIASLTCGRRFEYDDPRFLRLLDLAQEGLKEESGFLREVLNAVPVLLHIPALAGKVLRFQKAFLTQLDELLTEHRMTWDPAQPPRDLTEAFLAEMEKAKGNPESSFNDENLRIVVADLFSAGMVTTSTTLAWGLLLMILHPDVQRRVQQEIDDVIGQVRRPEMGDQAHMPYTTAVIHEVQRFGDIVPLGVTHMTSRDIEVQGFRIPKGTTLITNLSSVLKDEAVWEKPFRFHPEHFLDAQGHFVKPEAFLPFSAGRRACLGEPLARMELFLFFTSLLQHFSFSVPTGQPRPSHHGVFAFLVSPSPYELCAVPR
Sequence of Cytochrome P450 3A4 (Homo sapiens) (P08684 whole entry, looked up): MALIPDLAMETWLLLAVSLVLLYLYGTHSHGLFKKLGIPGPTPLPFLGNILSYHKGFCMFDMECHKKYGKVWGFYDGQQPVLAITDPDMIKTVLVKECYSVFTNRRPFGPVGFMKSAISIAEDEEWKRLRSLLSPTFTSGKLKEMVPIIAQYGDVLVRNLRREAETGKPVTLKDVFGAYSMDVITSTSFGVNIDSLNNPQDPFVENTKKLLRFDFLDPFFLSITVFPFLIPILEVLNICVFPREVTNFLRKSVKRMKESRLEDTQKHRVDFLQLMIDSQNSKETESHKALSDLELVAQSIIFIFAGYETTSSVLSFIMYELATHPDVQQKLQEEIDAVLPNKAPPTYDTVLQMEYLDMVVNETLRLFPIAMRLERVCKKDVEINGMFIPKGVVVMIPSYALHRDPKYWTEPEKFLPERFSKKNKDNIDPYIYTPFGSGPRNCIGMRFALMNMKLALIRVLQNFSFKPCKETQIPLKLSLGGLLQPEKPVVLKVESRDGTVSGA
Sequence of Cytochrome P450 2C19 (Homo sapiens) (P33261 whole entry, looked up): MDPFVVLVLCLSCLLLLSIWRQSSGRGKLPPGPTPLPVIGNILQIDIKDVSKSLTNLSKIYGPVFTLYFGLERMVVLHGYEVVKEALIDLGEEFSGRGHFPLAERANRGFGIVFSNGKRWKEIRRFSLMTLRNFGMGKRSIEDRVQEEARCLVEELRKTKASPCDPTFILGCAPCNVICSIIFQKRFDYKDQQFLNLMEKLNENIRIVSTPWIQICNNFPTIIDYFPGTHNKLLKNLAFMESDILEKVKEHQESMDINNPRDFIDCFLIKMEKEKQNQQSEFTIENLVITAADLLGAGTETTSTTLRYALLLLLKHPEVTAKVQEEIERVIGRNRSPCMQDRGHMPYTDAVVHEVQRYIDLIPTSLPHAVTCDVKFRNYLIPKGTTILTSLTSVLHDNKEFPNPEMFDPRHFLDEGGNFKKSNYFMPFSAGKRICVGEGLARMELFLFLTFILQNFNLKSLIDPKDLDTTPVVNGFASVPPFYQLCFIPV
Sequence of Cytochrome P450 1A2 (Homo sapiens) (P05177 whole entry, looked up): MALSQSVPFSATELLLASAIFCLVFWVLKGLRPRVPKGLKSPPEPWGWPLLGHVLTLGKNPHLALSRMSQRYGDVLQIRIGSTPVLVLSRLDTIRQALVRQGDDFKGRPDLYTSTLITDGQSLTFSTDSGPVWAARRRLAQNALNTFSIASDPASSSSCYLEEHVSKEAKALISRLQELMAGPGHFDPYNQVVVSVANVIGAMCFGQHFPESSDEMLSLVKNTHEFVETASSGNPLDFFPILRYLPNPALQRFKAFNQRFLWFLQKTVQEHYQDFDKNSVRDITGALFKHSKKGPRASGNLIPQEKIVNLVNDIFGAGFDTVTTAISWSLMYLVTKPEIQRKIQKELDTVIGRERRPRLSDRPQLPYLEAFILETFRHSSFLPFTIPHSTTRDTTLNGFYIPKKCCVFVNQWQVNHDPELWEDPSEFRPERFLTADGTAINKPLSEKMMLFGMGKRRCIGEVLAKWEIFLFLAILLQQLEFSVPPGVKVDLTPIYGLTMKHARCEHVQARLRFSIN

Take `O=C(O)c1ccccc1Nc1ccccc1`: the Potency result in test [1] and in [2] was “inactive” throughout.
For `CCCOC(=O)c1c(-c2ccccc2)nc(CC)c(C(=O)SCC)c1CCC`, the Potency entry in [1] and in [2] was “inactive” throughout.
For `CCOC(=O)C12CC1/C(=N/O)c1ccccc1O2` (centres undefined), the Potency entry in test [1] and in test [2] was “inactive” throughout.
Turning to `NC(=O)CC[C@H](N)C(=O)O`, the Potency result in test [1] and in test [2] was “inactive” each time.
Consider `CCCn1c(=O)c2[nH]c(C3CCCC3)nc2n(CCC)c1=O`, for which the Potency entry in test [1] and in test [2] was “inactive” throughout.
Turning to `N[C@H](C(=O)O)[C@H](Cc1ccccc1)C(=O)O`, the Potency result in test [1] and in [2] was “inactive” each time.
As to `CC1CCN(CC[C@H]2CCCN2S(=O)(=O)c2cccc(O)c2)CC1`, the Potency result in test [1] and in test [2] was “inactive” each time.
In the case of `CC1CNCCN1S(=O)(=O)c1cccc2cnccc12` (centres undefined), the Potency result in [1] and in test [2] was “inactive” in each case.
In the case of `CSC(=N)N`, the Potency result in test [1] and in test [2] was “inactive” each time.
Regarding `CC(=O)N[C@@H](Cc1c[nH]c2ccccc12)C(=O)OCc1cc(C(F)(F)F)cc(C(F)(F)F)c1`, the Potency entry in test [1] and in test [2] was “inactive” in each case.
For `S=C(S)N1CCCC1`, the Potency entry in test [1] and in [2] was “inactive” throughout.
As for `NCC(O)(CS(=O)(=O)O)c1ccc(Cl)cc1` (centres undefined), the Potency entry in test [1] and in test [2] was “inactive” in each case.
Regarding `CCSC(=N)N`, the Potency result in test [1] and in [2] was “inactive” each time.
`COC(=O)C1=C(C)NC(C)=C([N+](=O)[O-])C1c1ccccc1C(F)(F)F` (centres undefined): the Potency result in test [1] and in test [2] was “inactive” throughout.
Consider `Cn1ccnc1`, for which, in [2], the Potency result is “inactive”.
For the compound `CCC1(O)CC2CN(CCc3c([nH]c4ccccc34)[C@@](C(=O)OC)(c3cc4c(cc3OC)N(C=O)C3[C@]45CCN4CC=C[C@@](CC)([C@@H](OC(C)=O)[C@]3(O)C(=O)OC)[C@H]45)C2)C1` (some centres undefined), the Potency entry in test [1] and in [2] was “inactive” in each case.
`C=C(C)C1CC=C(C(=O)O)CC1` (centres undefined): the Potency entry in test [1] and in test [2] was “inactive” in each case.
Take `Cn1c(=O)c2c(nc(/C=C/c3cccc(Cl)c3)n2C)n(C)c1=O`: the Potency entry in test [1] and in test [2] was “inactive” each time.
As for `N[C@@H](Cc1ccc(O)c(I)c1)C(=O)O`, the Potency entry in test [1] and in [2] was “inactive” each time.
`NC(N)=N[C@@H](CCC(=O)O)C(=O)O`: the Potency entry in test [1] and in test [2] was “inactive” each time.
For `CC(N)(Cc1ccc(O)c(O)c1)C(=O)O` (centres undefined), the Potency result in test [1] and in test [2] was “inactive” throughout.
Regarding `Cc1cc2c(cc1Cl)N(C(=O)Nc1ccnc3ccccc13)CC2`, the Potency entry in [1] and in [2] was “inactive” in each case.
With `Nc1nc2ccc(Cl)cc2c2nc(-c3ccco3)nn12`, the Potency result in test [1] and in test [2] was “inactive” in each case.
In the case of `CC[C@@H]1Cc2cc(O)ccc2C2=C1c1ccc(O)cc1C[C@H]2CC`, the Potency entry in test [1] and in test [2] was “inactive” each time.
`Nc1ccc(CCNc2ncnc3c2ncn3C2OC(CO)C(O)C2O)cc1` (centres undefined): the Potency result in test [1] and in test [2] was “inactive” each time.
Regarding `CNc1ncnc2c1ncn2[C@H]1C[C@H](OP(=O)(O)O)[C@@H](COP(=O)(O)O)O1`, the Potency result in test [2] was “inactive”.
Consider `c1ccc2c(c1)CCC[C@H]2Nc1nc2ccccc2[nH]1`, for which the Potency result in test [1] and in test [2] was “inactive” in each case.
As for `O=c1[nH]c(=O)c2nc3ccccc3nc2[nH]1`, the Potency result in test [1] and in test [2] was “inactive” each time.
Turning to `O=c1onc2cnc3ccccc3n12`, the Potency entry in [1] and in [2] was “inactive” in each case.
`OC[C@H]1O[C@@H](n2cnc3cncnc32)[C@H](O)[C@@H]1O`: the Potency entry in test [1] and in [2] was “inactive” in each case.
Consider `O=C(O)C1=CCNCC1`, for which the Potency result in test [1] and in test [2] was “inactive” throughout.
For the compound `CC(C)NCC(O)COc1ccc(CC(N)=O)cc1` (centres undefined), the Potency result in test [1] and in test [2] was “inactive” each time.
Turning to `CC(=O)O[C@H]1Cc2ccccc2N(C(N)=O)c2ccccc21`, the Potency entry in test [1] and in [2] was “inactive” in each case.
Take `COC(=O)C(N)Cc1ccc(Cl)cc1` (centres undefined): the Potency result in [1] and in test [2] was “inactive” in each case.
`O=c1oc(Cl)c(Cl)c2ccccc12`: the Potency result in test [1] and in test [2] was “inactive” in each case.
Consider `C/C(=C\c1ccc(C(=O)O)cc1)c1ccc2c(c1)C(C)(C)CCC2(C)C`, for which the Potency entry in test [1] and in test [2] was “inactive” in each case.
`C=C1C[C@@]23CC[C@H]4[C@@](C)(CCC[C@@]4(C)C(=O)OC4OC(CO)C(O)C(O)C4O)[C@@H]2CC[C@]1(OC1OC(CO)C(O)C(O)C1OC1OC(CO)C(O)C(O)C1O)C3` (some centres undefined): the Potency result in test [1] was “inactive”. Also, the compound was called inactive in test [3], in test [4], in [5], in test [6], in test [7] and in test [8]. For the same compound, in test [10], the outcome was inactive. The max response in [9] was 4.65%.
As to `Cc1cc(Cn2cnc3c2C[C@@H](C(=O)O)N(C(=O)C(c2ccccc2)c2ccccc2)C3)ccc1N`, the Potency entry in test [1] and in test [2] was “inactive” throughout.
For the compound `C[C@H](NC(=O)/C(C#N)=C/c1ccc(O)c(O)c1)c1ccccc1`, the Potency result in test [1] and in test [2] was “inactive” each time.
Regarding `COc1ccccc1N1CCN(CCCCNC(=O)c2ccc3ccccc3c2)CC1`, the Potency entry in [1] and in test [2] was “inactive” throughout.
For `O=C(O)CCC/C=C\C[C@@H]1[C@@H](/C=C/[C@H](O)C2Cc3ccccc3C2)[C@@H](F)C[C@@H]1O`, the Potency result in test [1] and in test [2] was “inactive” each time.
Take `O=[N+]([O-])c1cccc2cn[nH]c12`: the Potency entry in [1] and in test [2] was “inactive” in each case.
Turning to `O=C(O)/C=C/c1cnc[nH]1`, the Potency entry in [1] and in [2] was “inactive” in each case.
Regarding `Cn1c(=O)c2[nH]c(C3CCCC3)nc2n(C)c1=O`, the Potency entry in test [1] and in [2] was “inactive” throughout.
Turning to `O=C(O)c1cccnc1C(=O)O`, the Potency result in test [1] and in [2] was “inactive” each time.
For `COc1ccc(CCN(C)CCc2ccc(OC)c(OC)c2)cc1OC`, the Potency entry in test [1] and in test [2] was “inactive” each time.
As for `O=C(O)/C=C/c1ccc(O)c(O)c1`, the Potency result in test [1] and in test [2] was “inactive” in each case. The result in test [3], in test [4], in test [5], in test [7] and in test [10] was inactive. For the same compound, the max response in test [9] was -3.07%.
Regarding `COCc1nc2c([nH]1)c(=O)n(C)c(=O)n2CC(C)C`, the Potency result in test [1] and in test [2] was “inactive” throughout.
In the case of `CC(C)C[C@H](NC(=O)C1OC1C(=O)O)C(=O)NCCCCN=C(N)N` (some centres undefined), the Potency entry in test [1] and in test [2] was “inactive” each time.
